From PubChem BioAssay come the findings set out here.

Values without a mark were called inactive. Activity calls are given as the source filed them. The rule behind the calls is not given here.

What is called inhibition is the drop in the measured response relative to a control, in per cent.

Chain of L-lactate dehydrogenase (Plasmodium falciparum (isolate CDC / Honduras)) (Q27743 whole entry, looked up): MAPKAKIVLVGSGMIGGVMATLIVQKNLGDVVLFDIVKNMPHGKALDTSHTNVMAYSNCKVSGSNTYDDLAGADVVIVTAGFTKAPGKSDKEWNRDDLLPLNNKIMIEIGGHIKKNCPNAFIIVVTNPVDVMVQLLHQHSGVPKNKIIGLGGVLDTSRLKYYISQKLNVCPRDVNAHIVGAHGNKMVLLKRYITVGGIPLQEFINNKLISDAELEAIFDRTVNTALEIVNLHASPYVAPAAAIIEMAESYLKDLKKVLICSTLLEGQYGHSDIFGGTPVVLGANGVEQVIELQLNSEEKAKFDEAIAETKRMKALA

One experiment has as its target L-lactate dehydrogenase (Plasmodium falciparum (isolate CDC / Honduras)) (UniProt Q27743). In words: PfLDH activity inhibition – cell lysate, 3D7 strain, counter-screen for P. falciparum growth inhibition project (AID 2304).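 Note: 0% = vehicle and 100% = reference inhibitor.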 The conditions noted are these: P. falciparum 3D7 crude extract, LDH APAD/NBT absorbance; at 2 µM; hits give high values. For orientation: A counterscreen serves to expose hits that act by an unwanted route or on another target.
Take `COc1ccc2ncc(F)c(CCN3CC[C@@H](CNCc4cc(C)c5c(c4)OCCO5)C3)c2n1`: the inhibition was 0%.
Take `C#CCN(Cc1cc2c(=O)[nH]c(N)nc2cc1C)c1ccc(C(=O)N[C@@H](CCC(=O)O)C(=O)O)cc1`: the inhibition is -1%.
On the same count and under the same terms, in the case of `COc1cc(Cc2cnc(N)nc2N)cc(OCCCOc2ccccc2)c1OC` it was -4%.

Test system in a further experiment: not listed separately
In words: inhibition of 3D7 malaria parasite growth – strain 3D7 (AID 2306).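 Note: 0% = DMSO wells and 100% = chloroquine plus artemisinin control wells.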 The conditions noted are these: P. falciparum 3D7 erythrocytic growth, LDH absorbance, 72 h; at 2 µM; hits give high values.
Turning to `CCCCCCOc1ccccc1C(=O)NCCOc1ccc(Cl)cc1`, the growth inhibition was 84% (active).
On the same count and under the same terms, in the case of `CCOc1ccc(C(Cc2ccccc2)NC(=O)c2cccnc2)cc1OCC` (stereo not drawn) it was 100% (active); in that of `c1ccc2[nH]c(-c3ccc(-c4ccc(CNC5CC5)cc4)s3)nc2c1`, 91% (active); in that of `Cn1nc(-c2ccccc2F)c2cc(C(=O)Nc3cccnc3)sc21`, 92% (active).
Regarding `COc1c(Br)cc(Br)cc1-c1ccc(CN2C3CCCC2CCC3)[nH]1`, the growth inhibition is 88% (active).
Same read-out and setting: the same measure for `CC(=O)Nc1cccc(C(=O)Nc2cccc(-c3ccc(-c4nc5ccc(F)cc5[nH]4)s3)c2)c1`: 94% (active); for `O=C(/C=C/c1ccc(F)cc1)NC1CCC(CCN2CCCN(c3ccc(C(F)(F)F)cn3)CC2)CC1` (stereo not drawn): 97% (active).
With `CN(C)C(C)(C)CN(Cc1ccc(-c2ccc(C(F)(F)F)cc2)cc1)C(=O)Cn1c(CCc2cccc(F)c2F)nc(=O)c2ccccc21`, the growth inhibition is 95% (active).
Regarding `Cc1ccc(-c2nc(NC(=O)Nc3ccc(C(F)(F)F)cc3)sc2C)cc1Cl`, the growth inhibition was 99% (active).
On the same count and under the same terms, in the case of `CN1CCC(NCc2cccc(-c3ccc(S(=O)(=O)NCCN4CCCC4)s3)c2)CC1` it was 91% (active); in that of `O=c1cc(NCCCNCc2cc(Cl)cc(Cl)c2OCc2ccc(Cl)cc2)[nH]c2ccccc12`, 98% (active); in that of `CC1CCCN(c2ccc(NC(=O)c3cccs3)cc2[N+](=O)[O-])C1` (stereo not drawn), 96% (active).
Regarding `CC(C)CCCC(C)(C)NC[C@@H](O)[C@H](Cc1ccccc1)NC(=O)c1cc(NC(C)C)cc(N2CCCCS2(=O)=O)c1`, the growth inhibition was 98% (active).
Same read-out and setting: in the case of `C=CCc1cccc(C)c1OCCCON1C(N)=NC(N)=NC1(C)C` it was 94% (active).
The same measure, in the same setting: in the case of `CC(C)CC(=O)N(Cc1ccc(-c2ccc(CNC3Cc4ccccc4C3)cc2)cc1)C1CCNCC1` it was 85% (active); in that of `Oc1ccccc1CN[C@@H]1CCCC[C@H]1NCc1ccccc1O`, 96% (active); in that of `C=CCN1C(=O)CN(S(=O)(=O)c2ccc(-n3nc(C)cc3C)cc2)C1=S`, 93% (active).
Same read-out and setting: in the case of `O=C(/C=C/c1ccc(Cl)c(Cl)c1)NCCCCCCN1CCCN(C(=O)Nc2cccc(Cl)c2)CC1` it was 94% (active); in that of `O=C(NC1CC1)c1ccc(N2CCCCN2CCc2ccccc2)c(C(F)(F)F)c1`, 98% (active).
In the case of `CC(C)(C)c1ccc(OCCCON2C(N)=NC(N)=NC2(C)C)c(C(C)(C)C)c1`, the growth inhibition is 93% (active).
On the same count and under the same terms, the same measure for `COc1ccc(-c2ccc(NC(=O)c3cccc(Cl)c3)cc2)cc1CN1CCC(O)CC1`: 102% (active); for `CCN1CCN(c2cc(C)c3cc(NC(=O)c4cc(OC)cc(OC)c4)ccc3n2)CC1`: 102% (active); for `CSc1ccc2nccc(Nc3ccc(Oc4ccccc4)cc3)c2c1`: 94% (active).
`Cc1cccc2[nH]c(-c3cccc(-c4cccc(CN5CCCC5CN)c4)c3)nc12` (stereo not drawn): the growth inhibition was 101% (active).
On the same count and under the same terms, in the case of `COc1ccc(C(C(=O)NC2CCN(C[C@H](O)c3ccnc4ccc(OC)cc34)CC2)N2CCN(c3ccc(F)cc3)CC2)cc1` (stereo partly drawn) it was 97% (active); in that of `CCCc1cn2c3c(cc(C(=O)N[C@@H](Cc4ccccc4)[C@H](O)CNC4CCOCC4)cc13)N(C)S(=O)(=O)CC2`, 99% (active).
For the compound `CCCNCc1ccc(-c2ccc(CN(Cc3cnc(C)cn3)C(=O)/C=C/c3ccccc3C)cc2)nc1`, the growth inhibition was 95% (active).
Same read-out and setting: the same measure for `Cn1cc(C2CCN(CCCCNC(=O)c3ccc(C(=O)Nc4ccc(C#N)cc4)cc3)CC2)c2ccccc21`: 100% (active); for `CCOc1ccnc(=O)[nH]1`: 97% (active).
The same measure, in the same setting: the same measure for `COc1nc2c(CCN3CCC(NCc4ccc5c(c4)NCCO5)CC3)c(Cl)cnc2cc1F`: 102% (active).
On the same count and under the same terms, the same measure for `O=C(/C=C/c1ccc(Cl)cc1)NCCCCCN1CCC(C(=O)Nc2cccc(Cl)c2)CC1`: 97% (active); for `Cc1nnc2c(NC(=O)NC3CCCC3)cc3ccc(-c4cccc(CN(C)C)c4)cc3n12`: 90% (active); for `CC(C)(C)c1ccc(NC(=O)c2ccc(CN3CCCN(CC4CCCCC4)CC3)cc2)cc1`: 99% (active).
`O=C(Nc1cccc(-c2cccc(-c3nc4ccc(F)cc4[nH]3)c2)c1)c1ccncc1`: the growth inhibition was 92% (active).
With `CC(=O)c1c(Nc2c(C)cc(C)cc2C)oc(C)cc1=O`, the growth inhibition is 95% (active).
On the same count and under the same terms, the same measure for `O=C(NCCCCN1CCC(c2ccc(C(F)(F)F)cc2C(F)(F)F)CC1)c1ccc(NC(=O)c2ccc(Cl)cc2)cc1`: 99% (active).
Still for that read-out and setting: in the case of `O=C(N[C@@H](CC1CCCCC1)C(=O)NC1CCCc2ccccc21)c1ccc(O)c(-c2cccc(C(F)(F)F)c2)c1` (stereo partly drawn) it was 100% (active); in that of `COc1ccc2ncc(F)c(CCN3CC[C@@H](CNCc4cc(C)c5c(c4)OCCO5)C3)c2n1`, 98% (active); in that of `C#CCN(Cc1cc2c(=O)[nH]c(N)nc2cc1C)c1ccc(C(=O)N[C@@H](CCC(=O)O)C(=O)O)cc1`, 92% (active).
As to `COc1cc(Cc2cnc(N)nc2N)cc(OCCCOc2ccccc2)c1OC`, the growth inhibition was 94% (active).
